Screens deposited in PubChem by several laboratories.
Compounds with a hit are over-represented: about 4.6% of the library has one in this group of screens.
KLK7 zymogen act: activates the human kallikrein-7 zymogen; P49862; purified proKLK7, EDANS-DABCYL substrate fluorescence; 100% is mature enzyme control, 0% vehicle; activation, % at 7 µM; actives 0.9% (n = 370,000); AID 652039;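 active = activation above the mean of all tested compounds plus 3 SD, computed per campaign excluding outliers beyond control limits, cut at about 13% in these data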
Target sequence (P49862 whole entry, looked up): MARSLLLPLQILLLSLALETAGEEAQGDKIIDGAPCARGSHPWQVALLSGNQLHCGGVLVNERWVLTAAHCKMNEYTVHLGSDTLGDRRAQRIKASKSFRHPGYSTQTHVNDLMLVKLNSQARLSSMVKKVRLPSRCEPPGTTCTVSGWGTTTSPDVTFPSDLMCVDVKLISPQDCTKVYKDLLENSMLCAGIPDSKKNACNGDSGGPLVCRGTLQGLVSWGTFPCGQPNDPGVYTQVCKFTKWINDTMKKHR
ADAM17 inh: inhibitors of human ADAM17; recombinant ADAM17, EDANS/DABCYL FRET peptide cleavage; inhibition, % at 6.95 µM; actives 0.83% (n = 370,000); AID 720648;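 active = inhibition above the mean of compounds lying between control limits plus 3 SD, set per campaign, cut at about 8.5% in these data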;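 note: 0% = DMSO-only wells as the low control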
GRIN3A LBD mod: modulates the human NR3A ligand-binding domain; NR3A LBD differential scanning fluorimetry, Tm shift; 0% = protein alone, 100% = glycine-bound protein; AID 1259313; actives 2.5% (n = 340,000); Tm shift relative to glycine control, % at 25 µM;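 active = melting temperature shift of at least 10% of the positive control shift, at one fixed dose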
ADAM10 inh: ADAM10 inhibition, QFRET primary screen. O14672. recombinant ADAM10, EDANS/DABCYL FRET peptide cleavage, 3 h. inhibition, % at 7 µM. actives 0.62% (n = 370,000). AID 720582;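 active = inhibition above a per-campaign cutoff equal to the mean of compounds falling between control-based bounds plus 3 SD, cut at about 20% in these data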;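 note: 0% = DMSO wells while the 100% control is not disclosed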
FAS TE block: blocks the thioesterase domain of human fatty acid synthase | inhibition, % at 15 µM | recombinant FAS-TE, OMFH fluorogenic substrate, fluorescence endpoint | actives 0.67% (n = 360,000);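 active = compounds whose normalised, plate-corrected inhibition of enzyme fluorescence in the single-dose primary screen is 50% or more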;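 note: 0% = DMSO with enzyme and 100% = substrate without enzyme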
* marks the source's active call; other numbers are inactive results; i = inactive; . = no result shown.

SMILES	KLK7 zymogen act	ADAM17 inh	GRIN3A LBD mod	ADAM10 inh	FAS TE block
Cc1cc(C)cc(C(=O)OCCN(C)C2CN(Cc3cn(Cc4ccccc4C(F)(F)F)nn3)S(=O)(=O)C2)c1 (centres undefined)	0.1	0.3	.	2.6	.
Cc1nnc(C)n1N=Cc1ccc(O)cc1O	-2.2	-7.0	.	-22.5	.
O=S(=O)(c1cccc(-c2cn3cccnc3n2)c1)N1CCCCCC1	5.2	-412.9	-0.8	i	-6.3
CCCCS(=O)(=O)N1CCCc2nc(C)c(C)cc21	0.2	-2.2	.	-5.9	.
Cn1c(=O)c2c(ncn2CC(=O)N2CCN(c3ccc([N+](=O)[O-])cc3)CC2)n(C)c1=O	0.4	1.8	18.0*	-0.7	1.1
CC1CCC(=NNS(=O)(=O)c2ccc([N+](=O)[O-])cc2)CC1 (centres undefined)	-0.6	-3.9	2.0	-17.5	58.0*
COc1cc(OC)cc(N(C(=O)c2ccco2)C(C(=O)NC2CCCC2)c2ccc(N(C)C)cc2)c1 (centres undefined)	0.2	-4.1	2.5	2.4	21.1
COc1ccc(OC)c(S(=O)(=O)N2CCC(C(=O)NCC3COCCO3)CC2)c1 (centres undefined)	0.2	-1.4	.	-4.1	.
O=C(CSc1ccccc1)Nc1nnc(COc2ccc(Cl)cc2)s1	0.1	2.5	14.2*	1.2	5.5
CC1CCN(S(=O)(=O)c2ccc(NC(=O)CN3C(=O)NC(C)(c4ccccc4)C3=O)cc2)CC1 (centres undefined)	-0.2	4.4	-4.5	12.0	7.9
CCn1c2ccccc2c2cc(NC(=O)c3cc4c(C)nn(-c5ccccc5)c4s3)ccc21	-6.5	-2.5	.	-13.4	.
O=C1[C@H]2[C@@H](c3ccc(Cl)cc3)N3C(=O)N(c4cccc(Cl)c4)C(=O)[C@@]3(Cc3ccc(Cl)cc3)[C@H]2C(=O)N1C1CCCCC1	0.2	-4.6	1.4	-1.3	93.7*
O=C(c1ccc(Cl)cc1)C1CCN(c2ncnc3sccc23)CC1	.	-0.1	.	-0.5	.
Cc1cc2c(cc1C)CSC(c1ccccc1O)SC2	0.5	7.5	11.6*	19.5	23.3
CCOc1ccc(NC(=O)NC(=O)N(C(C)C)S(C)(=O)=O)cc1	0.6	-0.7	18.2*	-0.2	0.2
O=C(Cc1cccs1)Nc1cccc(-c2nc3cc4ccccc4cc3[nH]2)c1	-88.2	-494.4	28.4*	i	19.1
COc1ccc(-n2c(SCC(=O)Nc3ccccc3-c3ccccc3)nnc2-c2ccco2)cc1	0.7	4.6	.	-2.5	.
CC1=NN(c2cccc(Cl)c2)C(=O)C1	-0.5	-1.7	11.4*	-1.5	-4.0
CCCn1c(=S)[nH]c2cc(C(=O)N3CCN(C4CCCCC4)CC3)ccc2c1=O	0.8	2.1	14.8*	7.2	32.6
Oc1ccc(Br)cc1-c1cc(-c2ccccc2Cl)[nH]n1	0.0	0.8	23.4*	6.8	-6.2
Cc1cc(Oc2cccnc2)ccc1NC(=O)Cc1c[nH]c2ccccc12	0.0	-6.0	.	-7.1	.
COc1ccc(C(=O)/C=C/c2cn(CN3CCN(C)CC3)c3ccccc23)cc1	.	.	35.6*	.	-4.9
Cc1cc(C(=O)N2CCN(S(=O)(=O)c3ccc(C)c(C)c3)CC2)no1	0.6	-1.4	52.7*	-0.6	-1.2
COc1ccc(CNC(=O)CN2C(=O)COc3ccc(S(=O)(=O)N4CCC(C)CC4)cc32)cc1	-0.3	0.2	45.4*	2.5	23.2
CC(C)C[C@H]1COc2cc(NCc3ccc(Cl)c(Cl)c3)ccc2S(=O)(=O)N1	0.2	-3.0	.	-6.2	.
SMILES	KLK7 zymogen act	ADAM17 inh	GRIN3A LBD mod	ADAM10 inh	FAS TE block
O=C(/C=C/c1ccc2c(c1)OCO2)NCCSCc1cccc(Cl)c1	-0.6	-11.9	26.1*	-37.4	27.8
CCCNC(=O)CNC(=S)N(Cc1ccccc1F)C1CCCCC1	-0.4	-3.3	-1.8	-3.1	-0.5
CCc1nnc(NC(=O)CSc2nc(-c3ccc(F)cc3)cc(-c3ccccc3)c2C#N)s1	0.5	-1.3	-0.7	3.4	0.5
O=C(O)CCN1C(=O)/C(=C\c2cccc(Oc3ccccc3)c2)SC1=S	0.3	-1.0	13.6*	-0.9	-12.5
CSCCCNC(=O)CN1C(=O)C2CCCCN2C(=O)c2ccccc21 (centres undefined)	0.2	-3.1	.	1.6	.
COC(=O)CCC/C=C1/SCC(NC(=O)c2ccccc2)C1=O (centres undefined)	0.4	12.0*	-0.8	0.8	-27.5
COc1ccc(CCn2c(=N)c(C(=O)NCC3CCCO3)cc3c(=O)n4cccc(C)c4nc32)cc1 (centres undefined)	-0.5	-29.5	-0.1	-110.0	-1.9
CC1(C)C2CCC1(C)C(OC(=O)CC(=O)O)C2 (centres undefined)	0.1	0.4	10.3*	2.3	.
COC(=O)C[C@@H]1CC[C@H]2[C@H](COc3ccc(NC(=O)c4ccc(OC)cc4)cc3C(=O)N2C)O1	-0.1	-0.9	.	-1.6	.
CCSc1nnc(-c2ccc(Cl)cc2Cl)o1	-0.2	-1.0	15.7*	1.7	7.8
O=C(NNC(=S)NC(=O)c1ccc(Br)cc1)c1cccc([N+](=O)[O-])c1	-0.2	7.4	-2.7	15.9	31.0
CCOc1ccc(/C=N/NC(=O)c2nnn(-c3nonc3N)c2COc2ccc(F)cc2)cc1	-0.7	-5.8	38.9*	-4.2	0.8
CC(=O)c1cccc(NC(=O)CCC(=O)c2ccc(F)cc2)c1	-0.6	1.6	-3.6	4.5	1.4
COC(=O)/C=C1\SC(=NC(=O)c2cccc(Cl)c2)NC1=O	0.9	-1.5	9.4	-5.3	-3.2
CCS(=O)(=O)C1=NN2C(=N)/C(=C\c3ccc(OCCOc4cccc(OC)c4)c(OC)c3)C(=O)N=C2S1	-0.9	1.8	14.7*	2.0	5.3
CC(C)CNc1cccc2c1S(=O)(=O)N(Cc1cn(Cc3cccc(C(F)(F)F)c3)nn1)Cc1ccccc1O2	-9.0	-1.6	.	-14.7	.
O=C(Nc1ccc(Cl)cc1)N1CCN(c2ccc3nnc(-c4ccc(F)cc4)n3n2)CC1	-4.2	-0.4	27.2*	3.7	26.8
COc1ccc(NC(=O)C(OC)c2ccccc2)cc1Cl (centres undefined)	0.4	-2.8	-0.2	-3.3	-5.4
COc1ccc(/C=C/C(=O)c2cc(F)ccc2OC(=O)c2ccccc2)cc1OC	-5.0	10.7*	-5.8	11.5	0.5
c1ccc2cc(Cn3ccc4ccc(-c5ccc6cc[nH]c6c5)cc43)ccc2c1	-2.0	-15.8	.	-40.1	.
CCn1c2ccccc2c2cc(/C=N/NC(=O)c3cc(O)cc(O)c3)ccc21	-2.2	-74.2	21.0*	-168.3	10.9
COc1cc2c(c(OC)c1)[C@H](/C=C/c1ccccc1)[C@@H]([C@H](O)CO)OC2	0.3	-0.5	.	-2.7	.
c1ccc(-c2cc(-c3nc4ccccc4[nH]3)c3ccccc3n2)cc1	-29.1	-347.3	22.2*	i	17.3
CC(NS(=O)(=O)c1cccc(Cl)c1)C(=O)Nc1ccc(-c2nc3ccccc3s2)cc1 (centres undefined)	0.0	-15.9	29.7*	-44.3	23.9
CS(=O)(=O)NCCNc1ccc(C(F)(F)F)cc1[N+](=O)[O-]	-0.1	2.5	-1.0	6.2	-4.5
O=C(Nc1ccncc1)Nc1cccc(Cl)c1	0.4	2.1	13.8*	3.9	-1.8
N#C/C(=N\Nc1cccc([N+](=O)[O-])c1)C(=O)c1ccc(Br)cc1	-0.8	1.4	28.5*	14.5	20.0
